Of roughly 8,800 targets only a part is listed; those with a hit were picked by preference. About 0.5% of all pairs of compound and target were hits. Values without a mark were called inactive.
What was measured:
Test in all cases: log2 fold change, soluble protein after heating vs DMSO (PISA); higher = thermal stabilisation; K562 lysate, 10 uM; active = over 0.2 and 3.5 SD of the protein, either way, in both replicates (recomputed)
alvocidib = compound: CN1CC[C@H](c2c(O)cc(O)c3c(=O)cc(-c4ccccc4Cl)oc23)[C@H](O)C1 [alvocidib]
Procedure, shortened: (§1)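 The values are log-two fold changes in thermal stability compared with solvent controls and come from duplicates. They were obtained by TMTpro 16plex LC-MS/MS, with channel sums equalised, on the supernatant after 21,000xg for 90 min. That supernatant came from crude K562 extract at 1 mg/mL protein treated with 10 μM compound for 30 min, heated for 3 min across 48°C-58°C, pooled and brought to 0.5% NP-40 at 4°C.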

Tubastatin A = compound: CN1CCc2c(c3ccccc3n2Cc2ccc(C(=O)NO)cc2)C1 [Tubastatin A]
Procedure, shortened: as §1

[1] = compound: CNC(=O)C1=CC=CC=C1NC2=NC(=NC=C2Cl)NC3=C(C=C(C=C3)N4CCOCC4)OC
Procedure, shortened: as §1

defactinib = compound: CNC(=O)c1ccc(Nc2ncc(C(F)(F)F)c(NCc3nccnc3N(C)S(C)(=O)=O)n2)cc1 [defactinib]
Procedure, shortened: as §1

[2] = compound: CNc1nc(-c2ccc3c(N)n[nH]c3c2)cc(N2C[C@@H](C(=O)NC3CCCCC3)CC[C@H]2C)n1
Procedure, shortened: as §1

encorafenib = compound: COC(=O)N[C@@H](C)CNc1nccc(-c2cn(C(C)C)nc2-c2cc(Cl)cc(NS(C)(=O)=O)c2F)n1 [encorafenib]
Procedure, shortened: as §1

[3] = compound: COC(=O)[C@H](CCSC)NC(=O)C1=C(C=C(C=C1)NC[C@H](CS)N)C2=CC=CC=C2
Procedure, shortened: as §1

alisertib = compound: COc1cc(Nc2ncc3c(n2)-c2ccc(Cl)cc2C(c2c(F)cccc2OC)=NC3)ccc1C(=O)O [alisertib]
Procedure, shortened: as §1

[4] = compound: COc1cc2nc(-c3cc(F)ccc3O)nc(N[C@@H]3CNC[C@H]3C(C)(C)O)c2cc1OC
Procedure, shortened: as §1

gefitinib = compound: COc1cc2ncnc(Nc3ccc(F)c(Cl)c3)c2cc1OCCCN1CCOCC1 [gefitinib]
Procedure, shortened: as §1

UniProt Q8TDD1, sequence (Q8TDD1 whole entry, looked up): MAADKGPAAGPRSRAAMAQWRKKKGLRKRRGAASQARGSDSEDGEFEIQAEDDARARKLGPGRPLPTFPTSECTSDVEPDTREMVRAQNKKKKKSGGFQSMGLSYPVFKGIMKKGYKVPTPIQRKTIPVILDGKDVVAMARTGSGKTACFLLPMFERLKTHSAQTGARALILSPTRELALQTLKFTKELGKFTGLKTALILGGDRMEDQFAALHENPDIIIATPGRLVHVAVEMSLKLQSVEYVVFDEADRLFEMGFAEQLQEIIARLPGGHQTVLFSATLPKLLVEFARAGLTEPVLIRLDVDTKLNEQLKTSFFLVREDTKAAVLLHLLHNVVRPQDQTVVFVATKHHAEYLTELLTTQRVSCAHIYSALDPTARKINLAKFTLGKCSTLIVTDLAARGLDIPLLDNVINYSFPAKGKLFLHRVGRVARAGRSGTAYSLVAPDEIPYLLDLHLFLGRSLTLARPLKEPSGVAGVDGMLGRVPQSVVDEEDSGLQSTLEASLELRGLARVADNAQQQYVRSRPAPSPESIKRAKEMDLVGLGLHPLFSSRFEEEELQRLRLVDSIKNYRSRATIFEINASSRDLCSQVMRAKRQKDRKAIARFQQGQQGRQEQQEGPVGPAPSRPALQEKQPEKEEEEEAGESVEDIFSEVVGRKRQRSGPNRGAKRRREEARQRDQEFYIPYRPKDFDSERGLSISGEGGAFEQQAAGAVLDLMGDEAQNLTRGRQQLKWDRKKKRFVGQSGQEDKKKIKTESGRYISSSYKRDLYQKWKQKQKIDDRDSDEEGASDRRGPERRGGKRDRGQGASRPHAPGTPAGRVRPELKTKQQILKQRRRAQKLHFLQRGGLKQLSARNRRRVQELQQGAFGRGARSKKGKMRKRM
UniProt Q9H3Z4, sequence (Q9H3Z4 whole entry, looked up): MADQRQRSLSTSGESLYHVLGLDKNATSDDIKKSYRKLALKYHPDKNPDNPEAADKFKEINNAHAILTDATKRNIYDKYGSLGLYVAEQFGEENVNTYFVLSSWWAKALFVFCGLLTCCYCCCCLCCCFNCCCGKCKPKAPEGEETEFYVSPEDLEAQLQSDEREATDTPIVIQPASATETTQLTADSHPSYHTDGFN
UniProt Q14746, sequence (Q14746 whole entry, looked up): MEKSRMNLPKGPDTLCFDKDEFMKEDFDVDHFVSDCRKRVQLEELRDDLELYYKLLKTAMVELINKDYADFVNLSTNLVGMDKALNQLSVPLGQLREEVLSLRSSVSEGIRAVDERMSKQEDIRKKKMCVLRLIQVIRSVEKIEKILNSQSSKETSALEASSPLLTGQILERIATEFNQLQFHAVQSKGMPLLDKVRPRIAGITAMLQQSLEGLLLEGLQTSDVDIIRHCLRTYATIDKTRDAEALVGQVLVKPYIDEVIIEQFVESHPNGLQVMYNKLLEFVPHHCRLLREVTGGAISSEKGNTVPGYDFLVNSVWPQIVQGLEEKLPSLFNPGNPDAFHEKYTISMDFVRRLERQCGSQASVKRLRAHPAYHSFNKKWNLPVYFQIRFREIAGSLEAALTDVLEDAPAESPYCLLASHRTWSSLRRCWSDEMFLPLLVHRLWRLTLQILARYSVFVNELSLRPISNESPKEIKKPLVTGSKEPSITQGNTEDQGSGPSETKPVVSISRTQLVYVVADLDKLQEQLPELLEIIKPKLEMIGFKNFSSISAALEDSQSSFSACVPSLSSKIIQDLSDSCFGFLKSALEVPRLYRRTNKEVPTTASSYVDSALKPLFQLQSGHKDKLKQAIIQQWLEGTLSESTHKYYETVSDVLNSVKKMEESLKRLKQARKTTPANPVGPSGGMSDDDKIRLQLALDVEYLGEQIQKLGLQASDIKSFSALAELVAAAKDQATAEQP
UniProt Q6P3W2, sequence (Q6P3W2 whole entry, looked up): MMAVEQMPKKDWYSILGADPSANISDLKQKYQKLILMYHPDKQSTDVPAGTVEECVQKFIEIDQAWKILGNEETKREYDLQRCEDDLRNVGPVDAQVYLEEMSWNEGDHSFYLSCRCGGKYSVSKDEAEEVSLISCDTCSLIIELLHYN
UniProt Q92466, sequence (Q92466 whole entry, looked up): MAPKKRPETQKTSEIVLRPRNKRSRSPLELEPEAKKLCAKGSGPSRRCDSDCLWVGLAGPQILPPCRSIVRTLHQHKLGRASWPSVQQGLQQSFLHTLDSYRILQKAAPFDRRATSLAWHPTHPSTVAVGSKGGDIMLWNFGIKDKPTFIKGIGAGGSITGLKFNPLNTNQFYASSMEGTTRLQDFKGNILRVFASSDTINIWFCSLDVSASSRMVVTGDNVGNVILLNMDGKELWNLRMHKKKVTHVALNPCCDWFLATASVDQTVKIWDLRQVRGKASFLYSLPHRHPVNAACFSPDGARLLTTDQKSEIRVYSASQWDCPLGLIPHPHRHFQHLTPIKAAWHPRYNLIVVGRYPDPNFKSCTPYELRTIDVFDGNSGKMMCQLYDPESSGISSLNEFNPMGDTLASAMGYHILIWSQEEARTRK
UniProt O14757, sequence (O14757 whole entry, looked up): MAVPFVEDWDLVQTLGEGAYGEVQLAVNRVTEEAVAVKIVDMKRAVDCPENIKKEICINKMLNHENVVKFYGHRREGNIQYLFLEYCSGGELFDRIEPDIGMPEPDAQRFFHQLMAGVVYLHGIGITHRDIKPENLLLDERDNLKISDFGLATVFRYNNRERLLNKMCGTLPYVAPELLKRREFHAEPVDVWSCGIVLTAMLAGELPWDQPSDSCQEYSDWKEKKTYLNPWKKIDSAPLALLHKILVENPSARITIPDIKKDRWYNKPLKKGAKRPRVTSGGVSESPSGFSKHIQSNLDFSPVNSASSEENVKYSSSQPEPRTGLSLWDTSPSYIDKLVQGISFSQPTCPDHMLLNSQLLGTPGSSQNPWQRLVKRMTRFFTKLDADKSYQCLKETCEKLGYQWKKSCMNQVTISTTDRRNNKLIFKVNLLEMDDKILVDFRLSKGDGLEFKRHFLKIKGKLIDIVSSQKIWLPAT
UniProt Q99704, sequence (Q99704 whole entry, looked up): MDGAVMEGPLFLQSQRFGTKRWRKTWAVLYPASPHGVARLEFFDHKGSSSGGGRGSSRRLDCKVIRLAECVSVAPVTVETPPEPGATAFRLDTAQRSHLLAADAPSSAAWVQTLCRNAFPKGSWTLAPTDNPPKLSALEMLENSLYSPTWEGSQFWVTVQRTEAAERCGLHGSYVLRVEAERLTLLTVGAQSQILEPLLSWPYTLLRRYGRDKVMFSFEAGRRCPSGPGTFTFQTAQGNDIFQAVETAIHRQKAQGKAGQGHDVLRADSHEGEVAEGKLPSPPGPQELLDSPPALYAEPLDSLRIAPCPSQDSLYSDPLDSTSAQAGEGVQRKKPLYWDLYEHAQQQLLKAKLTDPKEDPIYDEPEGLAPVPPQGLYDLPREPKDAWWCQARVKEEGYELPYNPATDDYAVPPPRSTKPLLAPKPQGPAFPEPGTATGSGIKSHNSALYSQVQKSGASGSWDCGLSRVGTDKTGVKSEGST
UniProt Q6UWP2, sequence (Q6UWP2 whole entry, looked up): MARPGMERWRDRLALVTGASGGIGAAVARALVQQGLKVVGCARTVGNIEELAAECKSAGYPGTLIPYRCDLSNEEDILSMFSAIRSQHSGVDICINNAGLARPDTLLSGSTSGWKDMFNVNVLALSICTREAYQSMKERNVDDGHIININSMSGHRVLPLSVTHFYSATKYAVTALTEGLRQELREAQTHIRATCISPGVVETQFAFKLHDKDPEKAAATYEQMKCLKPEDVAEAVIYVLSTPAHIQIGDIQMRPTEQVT
UniProt Q8WYA6, sequence (Q8WYA6 whole entry, looked up): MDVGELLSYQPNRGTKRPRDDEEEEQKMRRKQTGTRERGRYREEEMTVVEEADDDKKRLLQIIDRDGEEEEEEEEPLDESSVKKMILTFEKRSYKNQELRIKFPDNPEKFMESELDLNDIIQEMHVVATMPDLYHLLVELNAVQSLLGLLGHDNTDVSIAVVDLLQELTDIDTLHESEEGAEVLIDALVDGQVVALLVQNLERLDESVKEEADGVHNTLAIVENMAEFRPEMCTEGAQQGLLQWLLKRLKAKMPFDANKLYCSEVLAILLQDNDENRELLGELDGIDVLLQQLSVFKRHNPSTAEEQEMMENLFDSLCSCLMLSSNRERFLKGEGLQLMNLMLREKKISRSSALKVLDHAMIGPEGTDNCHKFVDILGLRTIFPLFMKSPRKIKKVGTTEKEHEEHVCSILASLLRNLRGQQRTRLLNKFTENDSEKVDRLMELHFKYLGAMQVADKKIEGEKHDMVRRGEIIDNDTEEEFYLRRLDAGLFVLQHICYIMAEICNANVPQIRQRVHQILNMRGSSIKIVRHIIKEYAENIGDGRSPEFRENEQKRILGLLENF
UniProt P51790, sequence (P51790 whole entry, looked up): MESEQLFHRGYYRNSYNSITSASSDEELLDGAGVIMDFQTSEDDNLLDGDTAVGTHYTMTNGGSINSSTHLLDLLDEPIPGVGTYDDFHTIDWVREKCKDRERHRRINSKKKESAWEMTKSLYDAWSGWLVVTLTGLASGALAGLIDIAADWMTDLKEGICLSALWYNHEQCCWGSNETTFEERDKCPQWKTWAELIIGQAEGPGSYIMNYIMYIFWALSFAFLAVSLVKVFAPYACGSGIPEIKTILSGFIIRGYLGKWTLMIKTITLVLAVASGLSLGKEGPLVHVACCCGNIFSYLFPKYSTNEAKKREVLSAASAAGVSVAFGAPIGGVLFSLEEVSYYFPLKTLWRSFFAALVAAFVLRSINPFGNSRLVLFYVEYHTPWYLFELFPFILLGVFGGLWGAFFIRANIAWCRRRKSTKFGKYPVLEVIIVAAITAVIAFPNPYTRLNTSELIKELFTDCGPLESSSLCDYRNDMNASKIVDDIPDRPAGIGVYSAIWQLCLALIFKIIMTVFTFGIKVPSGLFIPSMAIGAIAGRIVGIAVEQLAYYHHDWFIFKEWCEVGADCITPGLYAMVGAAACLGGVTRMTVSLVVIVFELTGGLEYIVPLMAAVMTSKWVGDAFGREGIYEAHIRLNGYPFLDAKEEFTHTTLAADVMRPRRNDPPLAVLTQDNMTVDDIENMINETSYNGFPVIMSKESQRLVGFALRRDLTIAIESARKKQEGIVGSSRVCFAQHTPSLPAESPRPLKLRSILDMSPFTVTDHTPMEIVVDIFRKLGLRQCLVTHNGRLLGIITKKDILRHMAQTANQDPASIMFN

Target	log2 fold change (alvocidib)	log2 fold change (Tubastatin A)	log2 fold change [1]	log2 fold change (defactinib)	log2 fold change [2]	log2 fold change (encorafenib)	log2 fold change [3]	log2 fold change (alisertib)	log2 fold change [4]	log2 fold change (gefitinib)
DLG3 isoform 2 (UniProt Q92796)	-0.136	0	-0.026	0.053	-0.01	-0.089	-0.082	0.069	-0.055	-0.131
DDB2 (UniProt Q92466)	0	0.06	0.041	0.262 (active)	0.069	0.079	-0.065	0.045	0.055	-0.131
DDX54 isoform 2 (UniProt Q8TDD1)	-0.037	-0.047	0.017	-0.05	-0.03	0.084	0.025	0.023	0.006	-0.089
DIAPH1 (UniProt O60610)	0.03	0	-0.003	-0.018	-0.013	0.003	0.051	0.005	0.006	-0.001
DDA1 (UniProt Q9BW61)	0.024	-0.002	0.015	-0.004	0.031	0.013	0.021	-0.024	-0.003	-0.034
CHURC1 isoform 2 (UniProt Q8WUH1)	0.002	0.002	0	0.051	0.024	-0.068	-0.005	0.013	-0.145	-0.025
DHRS11 (UniProt Q6UWP2)	-0.001	-0.083	0.055	0.021	0.031	0.024	0.109	-0.074	0.031	-0.022
CHEK1 (UniProt O14757)	0.01	0.072	-0.063	-0.021	-0.002	0.002	-0.008	0.008	-0.178	0.013
DENND4A isoform 2 (UniProt Q7Z401)	-0.067	-0.141	-0.024	0.077	-0.001	0.013	0.032	-0.018	0.17	-0.041
COG2 (UniProt Q14746)	-0.032	-0.114	-0.009	0.05	0.028	-0.009	0.052	0.021	-0.022	-0.039
DNAJC24 (UniProt Q6P3W2)	0.079	0.001	-0.017	0.009	-0.088	0.037	-0.027	-0.017	-0.006	-0.038
DOK1 (UniProt Q99704)	-0.02	-0.135	0.059	0.059	-0.005	-0.007	0.044	0.082	0.071	-0.102
DNAJC5 (UniProt Q9H3Z4)	-0.216	0.062	0.019	0.011	0.054	0.016	-0.057	-0.119	0.019	-0.039
CTNNBL1 (UniProt Q8WYA6)	0.027	0.148	-0.004	-0.015	0.417 (active)	0.023	0.101	-0.013	-0.027	0.022
CLCN3 isoform 2 (UniProt P51790)	-0.02	0.02	0.024	-0.015	0.033	0.041	0.022	-0.007	-0.002	0.005

Reference: the supplement of paper PMC10849652
